Test results reported in PubChem BioAssay (EPA / NIEHS).
Calls of active or inactive are those of the source. The calls were made as follows: active = hit-call score of the fitted dose curve at least 0.9, where 1 is the maximum; inactive = score below 0.9.

read-out: Tumor necrosis factor receptor 1 (TNFRSF1A), TNFRSF1A (gene 7132); assay: LTEA_HepaRG_TNFRSF1A: Life Technologies and Expression Analysis (LTEA) Assay for Tumor necrosis factor receptor 1 (TNFRSF1A) using HepaRG (AID 2283535); conditions: mRNA level, 48 h; actives raise or lower the signal
Method: LTEA_HepaRG is a cell based, multiplexed-readout assay that uses HepaRG, a human liver cell line, with measurements taken at 48 hours after chemical dosing on a 96-well plate.LTEA_HepaRG_TNFRSF1A is one of 102 assay component(s) measured in the LTEA HepaRG cell culture assay. It is a marker of Cell proliferation, survival, death.Data from the assay component LTEA_HepaRG_TNFRSF1A was analyzed into 1 endpoint. This assay endpoint, LTEA_HepaRG_TNFRSF1A, was analyzed with bidirectional fitting relative to DMSO as the negative control and baseline of activity. Using a type of inducible reporter, measures of mRNA induction for gain or loss-of-signal activity can be used to understand regulation of transcription factor activity. To generalize the intended target to other relatable targets, this assay endpoint is annotated to the cytokine receptor intended target family, where the subfamily is TNF receptor.
A total of 1060 chemcials from the ToxCast library were tested in eight-point concentration-response experiments. Cell culture and cytotoxicity assays were conducted at Thermo Fisher Scientific's Custom Services facility (Madison, WI). A single lot of human HepaRG cells (Thermo Fisher Scientific, Frederick, MD) was used for the cell culture experiments. 96-well format collagen type I coated plates of human HepaRG cells were prepared using established methods. Briefly, cryopreserved HepaRG cells were thawed, plated at a density of approximately 100,000 cells/well in HepaRG Thaw, Plate, and General Purpose media (HPRG770, Thermo Fisher Scientific), and incubated for 48 hours. 0.5% DMSO was selected as vehicle control to balance the requisite need of DMSO in HepaRG cultures to maintain differentiation (for example, baseline metabolism, proportions of hepatocytes vs. cholangiocytes), while enabling further hepatic receptor pathway activation (for example, PXR and CAR) in response to chemical exposure. 48 hours after plating, the culture medium was replaced with HepaRG Serum-Free Incudtion Media. Cells were exposed to each test chemical in duplicate and maintained in CO2 incubators for another 48 hours. Chemical plates were thawed to room temperature and 200x concentrations of treatment groups were prepared. 8-point conentration-reponse curves were made with the highest exposure at 100 uM, followed by half-log dilutions, all in 0.5% DMSO. Each test plate contained variouse controls, induction positive controls (1mM phenobarbital), cytotoxicity positive controls ([…] aflatoxin B1), vehicle controls (0.5% DMSO), and total lysis controls (0.5% DMSO). Cell morphology images were taken using an Essen IncuCyte FLR automated microscope, with six 96-well plates imaged in about 24 minutes. Images were captured and exported and JPEG files. Spent culture media was transfered to black-well plates for the LDH assay, and remaining media was sorted at -80 C for later use. Cells were treated with RLT buffer and frozen until shipped for gene expression analysis. Total RNA was isolated from the cell suspension in 75 uL of Buffer RLT (Qiagen, Germantown, MD 20874) by Quintiles/Expression Analysis (Durham, NC) using a custom isolation procedure. Total RNA from each plate well was transferred to a preamplification plate. Fluidigm's 96.96 Dynamic ArrayTM (Fluidigm, Amsterdam, the Netherlands) technology was used for gene expression analyses by quantitative reverse transcription polymerase chain reaction (qRT-PCR, performed by Quintiles/Expression Analysis, Durham, NC)89. Standard TaqManTM Assays (Applied Biosystems/ThermoFisher Scientific, Foster City, CA) were used to assess the expression of 93 genes selected based on their selectivity and sensitivity to important hepatic receptors known to be modulated by environmental chemicals; importance in human hepatocyte functionality; and hepatotoxicity. […]

SMILES | outcome | AC50
CC1(C)C(C(=O)OC(C#N)c2cccc(Oc3ccccc3)c2)C1(C)C (stereo not given) | inactive | –
Clc1cccc(C(Cl)(Cl)Cl)n1 | inactive | –
CS(=O)(=O)c1ccc(C(=O)C2C(=O)CCCC2=O)c([N+](=O)[O-])c1 | inactive | –
COc1cc(Cl)c(OC)cc1Cl | inactive | –
Nc1c(Cl)c(F)nc(OCC(=O)O)c1Cl | inactive | –
N#CN=C1SCCN1Cc1ccc(Cl)nc1 | inactive | –
CCOc1nc(C(Cl)(Cl)Cl)ns1 | inactive | –
COC(=O)N(C(=O)N1CO[C@@]2(C(=O)OC)Cc3cc(Cl)ccc3C2=N1)c1ccc(OC(F)(F)F)cc1 | inactive | –
CNC(=O)N(C)c1nnc(C(C)(C)C)s1 | inactive | –
CO/N=C(/C1=NOCCO1)c1ccccc1Oc1ncnc(Oc2ccccc2Cl)c1F | inactive | –
CCC(C)n1c(=O)[nH]c(C)c(Br)c1=O (stereo not given) | inactive | –
COP(=S)(OC)Oc1ccc([N+](=O)[O-])c(C)c1 | inactive | –
CCOP(=S)(OCC)Oc1nc(Cl)n(C(C)C)n1 | inactive | –
CN=C=S | inactive | –
CCCCC(C#N)(Cn1cncn1)c1ccc(Cl)cc1 (stereo not given) | inactive | –
CC1(C)CON(Cc2ccccc2Cl)C1=O | inactive | –
C=CCOC(=O)C(C)(C)OC(=O)c1cc(-n2c(=O)cc(C(F)(F)F)n(C)c2=O)ccc1Cl | inactive | –
O=C(O)c1c(Cl)ccc2cc(Cl)cnc12 | inactive | –
CC1(C)C(C=C(Cl)Cl)C1C(=O)OC(C#N)c1cccc(Oc2ccccc2)c1 (stereo not given) | inactive | –
CS(=O)(=O)c1cc(C(F)(F)F)ccc1C(=O)c1cnoc1C1CC1 | inactive | –

SMILES | outcome | AC50
CNC(=O)Oc1cccc2ccccc12 | inactive | –
O=C(Nc1ccccc1-c1ccc(Cl)cc1)c1cccnc1Cl | inactive | –
COCC(C)N(C(=O)CCl)c1c(C)csc1C (stereo not given) | inactive | –
Cn1c(-c2ccccc2)cc(-c2ccccc2)[n+]1C | – | 72.2 µM (active)
CN/C(=N\[N+](=O)[O-])NCc1cnc(Cl)s1 | inactive | –
COC(=O)c1c(C(F)F)nc(C(F)(F)F)c(C2=NCCS2)c1CC(C)C | inactive | –
COCC(=O)N(c1c(C)cccc1C)C(C)C(=O)OC (stereo not given) | inactive | –
OC(c1ccc(Cl)cc1)(c1ccc(Cl)cc1)C(Cl)(Cl)Cl | – | 50 µM (active)
Cc1cc(C)nc(Nc2ccccc2)n1 | inactive | –
CC(C)N1C(=O)c2ccccc2NS1(=O)=O | inactive | –
Clc1nc(Cl)nc(Nc2ccccc2Cl)n1 | inactive | –
N#Cc1c(Cl)cccc1Cl | inactive | –
C=C(C)CN(CC)c1c([N+](=O)[O-])cc(C(F)(F)F)cc1[N+](=O)[O-] | inactive | –
CC(C)C1(C)N=C(c2ncccc2C(=O)O)NC1=O (stereo not given) | inactive | –
CSC(=O)c1c(C(F)F)nc(C(F)(F)F)c(C(=O)SC)c1CC(C)C | inactive | –
COC(=O)NS(=O)(=O)c1ccc(N)cc1 | inactive | –
Cc1ccc(N=CN(C)C=Nc2ccc(C)cc2C)c(C)c1 | inactive | –
CCOC(=O)C(C)OC(=O)c1cc(Oc2ccc(C(F)(F)F)cc2Cl)ccc1[N+](=O)[O-] (stereo not given) | inactive | –
N#Cc1c[nH]cc1-c1cccc2c1OC(F)(F)O2 | inactive | –
CC(C)(C)C(=O)C(Oc1ccc(Cl)cc1)n1cncn1 (stereo not given) | inactive | –
